# Reference: PMC7862700, “An all-to-all approach to the identification of sequence-specific readers for epigenetic DNA modifications on cytosine”
# Tests used:
# Test in all cases: DAPPL (digital affinity profiling via proximity ligation, sequencing); 10 mM Tris-HCl pH 7.5, 50 mM NaCl, 1 mM DTT, 4% glycerol, room temperature, 30 min; GST-TFs on glutathione beads, 16-mer random dsDNA library, 0.1% formaldehyde crosslink after washing; high values mean tight binding
# FLI1 = target: T1, FLI1 (Homo sapiens, UniProt Q01543 1-452); conditions: protein: recombinant; tags: N-terminal GST; dsDNA, one strand shown
# T1 sequence: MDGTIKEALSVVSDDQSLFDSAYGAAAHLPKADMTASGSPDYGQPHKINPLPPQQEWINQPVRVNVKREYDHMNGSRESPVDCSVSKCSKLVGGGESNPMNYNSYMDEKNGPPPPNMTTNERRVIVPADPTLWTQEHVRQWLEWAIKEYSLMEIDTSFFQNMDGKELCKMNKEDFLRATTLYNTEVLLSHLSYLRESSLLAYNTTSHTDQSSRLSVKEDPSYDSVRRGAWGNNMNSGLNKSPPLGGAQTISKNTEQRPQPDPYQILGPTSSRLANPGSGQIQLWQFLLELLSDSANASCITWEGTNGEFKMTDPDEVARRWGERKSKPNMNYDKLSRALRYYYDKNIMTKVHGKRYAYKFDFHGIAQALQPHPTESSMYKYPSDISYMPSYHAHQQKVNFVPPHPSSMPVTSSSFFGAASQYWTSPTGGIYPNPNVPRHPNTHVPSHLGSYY
# Outline: (§1)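 GST fusions of human transcription factors were expressed in yeast and captured with glutathione beads. Once given DNA barcodes and pooled alongside a tag-only sample, they were incubated for 30 min at room temperature with 200 nmole of a random double-stranded 16-mer DNA library in Tris/NaCl/DTT/glycerol buffer, then washed, crosslinked (0.1% formaldehyde), proximity-ligated, PCR-amplified and sequenced on an Illumina NextSeq500. The binding signal of each hexamer is its read frequency for a factor divided by its frequency for the tag-only sample.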
# ELK1 = target: T2, ELK1 (Homo sapiens, UniProt P19419 1-428); conditions: protein: recombinant; tags: N-terminal GST; dsDNA, one strand shown
# T2 sequence: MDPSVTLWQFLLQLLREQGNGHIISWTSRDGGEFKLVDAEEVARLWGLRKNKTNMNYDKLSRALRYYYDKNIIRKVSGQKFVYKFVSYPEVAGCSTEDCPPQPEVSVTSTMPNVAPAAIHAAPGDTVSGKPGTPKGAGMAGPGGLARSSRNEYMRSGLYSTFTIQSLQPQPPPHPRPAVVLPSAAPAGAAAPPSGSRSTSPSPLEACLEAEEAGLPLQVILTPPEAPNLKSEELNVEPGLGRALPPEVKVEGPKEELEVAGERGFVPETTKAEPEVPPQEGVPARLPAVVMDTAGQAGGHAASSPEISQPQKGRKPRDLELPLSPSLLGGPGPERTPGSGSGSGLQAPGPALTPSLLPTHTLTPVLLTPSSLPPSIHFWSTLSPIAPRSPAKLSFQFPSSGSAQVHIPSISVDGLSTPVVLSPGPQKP
# Outline: as §1
# GABPA = target: T3, GABPA (Homo sapiens, UniProt Q06546 1-454); conditions: protein: recombinant; tags: N-terminal GST; dsDNA, one strand shown
# T3 sequence: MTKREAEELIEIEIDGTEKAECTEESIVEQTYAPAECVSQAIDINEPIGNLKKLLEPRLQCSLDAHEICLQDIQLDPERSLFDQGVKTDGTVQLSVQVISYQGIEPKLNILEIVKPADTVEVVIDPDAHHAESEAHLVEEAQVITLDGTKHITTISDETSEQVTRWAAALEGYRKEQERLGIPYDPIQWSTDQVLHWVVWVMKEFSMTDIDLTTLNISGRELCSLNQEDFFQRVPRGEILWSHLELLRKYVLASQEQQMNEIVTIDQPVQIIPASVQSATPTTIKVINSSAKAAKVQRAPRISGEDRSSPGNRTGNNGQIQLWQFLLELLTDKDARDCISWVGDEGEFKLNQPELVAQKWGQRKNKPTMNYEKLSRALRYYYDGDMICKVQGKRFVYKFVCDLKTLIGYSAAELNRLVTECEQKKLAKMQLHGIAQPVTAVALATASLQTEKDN
# Outline: as §1
# ERG = target: T4, ERG (Homo sapiens, UniProt P11308 1-479); conditions: protein: recombinant; tags: N-terminal GST; dsDNA, one strand shown
# T4 sequence: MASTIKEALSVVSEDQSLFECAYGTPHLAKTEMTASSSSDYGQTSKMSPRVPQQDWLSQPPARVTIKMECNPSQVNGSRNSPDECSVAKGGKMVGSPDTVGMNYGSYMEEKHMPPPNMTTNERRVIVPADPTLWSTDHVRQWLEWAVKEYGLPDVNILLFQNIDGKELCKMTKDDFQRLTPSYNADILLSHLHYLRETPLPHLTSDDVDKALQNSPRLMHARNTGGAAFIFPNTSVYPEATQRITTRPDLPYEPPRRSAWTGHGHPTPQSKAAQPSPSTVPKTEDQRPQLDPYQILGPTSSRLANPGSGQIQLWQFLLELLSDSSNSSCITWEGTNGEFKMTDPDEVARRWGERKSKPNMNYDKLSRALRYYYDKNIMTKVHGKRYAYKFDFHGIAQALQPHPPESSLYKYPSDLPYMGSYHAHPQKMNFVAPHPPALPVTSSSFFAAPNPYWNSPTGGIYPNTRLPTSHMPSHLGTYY
# Outline: as §1
# ELF1 = ELF1 (Homo sapiens, UniProt P32519 1-619); conditions: protein: recombinant; tags: N-terminal GST; dsDNA, one strand shown
# Chain of ELF1 (P32519 whole entry): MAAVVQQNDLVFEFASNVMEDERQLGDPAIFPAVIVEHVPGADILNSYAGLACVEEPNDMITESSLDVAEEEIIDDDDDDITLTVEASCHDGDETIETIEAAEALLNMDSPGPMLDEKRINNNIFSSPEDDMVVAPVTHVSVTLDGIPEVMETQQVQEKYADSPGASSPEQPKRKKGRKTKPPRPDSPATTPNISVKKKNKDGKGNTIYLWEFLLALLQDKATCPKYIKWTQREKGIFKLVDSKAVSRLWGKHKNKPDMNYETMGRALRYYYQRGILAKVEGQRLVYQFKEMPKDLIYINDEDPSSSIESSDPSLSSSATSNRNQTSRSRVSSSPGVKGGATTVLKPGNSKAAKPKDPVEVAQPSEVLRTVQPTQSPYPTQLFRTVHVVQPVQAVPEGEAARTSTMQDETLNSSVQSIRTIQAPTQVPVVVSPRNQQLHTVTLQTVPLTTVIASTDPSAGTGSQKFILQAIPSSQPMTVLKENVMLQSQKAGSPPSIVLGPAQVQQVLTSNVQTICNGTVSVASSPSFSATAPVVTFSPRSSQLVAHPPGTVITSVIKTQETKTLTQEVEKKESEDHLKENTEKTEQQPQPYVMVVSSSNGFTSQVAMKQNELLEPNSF
# Outline: as §1
# EHF = target: T5, EHF (Homo sapiens, UniProt Q9NZC4 1-300); conditions: protein: recombinant; tags: N-terminal GST; dsDNA, one strand shown
# T5 sequence: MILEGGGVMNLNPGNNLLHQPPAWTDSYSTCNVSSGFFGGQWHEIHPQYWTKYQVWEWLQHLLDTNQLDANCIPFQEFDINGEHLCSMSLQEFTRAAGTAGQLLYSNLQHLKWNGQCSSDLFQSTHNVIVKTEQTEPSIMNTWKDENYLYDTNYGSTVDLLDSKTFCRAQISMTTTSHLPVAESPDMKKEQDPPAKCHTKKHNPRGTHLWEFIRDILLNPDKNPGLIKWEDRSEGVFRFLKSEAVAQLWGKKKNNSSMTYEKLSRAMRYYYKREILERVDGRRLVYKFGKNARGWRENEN
# Outline: as §1
# SPI1 = SPI1 (Homo sapiens, UniProt P17947 1-270); conditions: protein: recombinant; tags: N-terminal GST; dsDNA, one strand shown
# Outline: as §1
# SPIB = SPIB (Homo sapiens, UniProt Q01892 1-262); conditions: protein: recombinant; tags: N-terminal GST; dsDNA, one strand shown
# Chain of SPIB (Q01892 whole entry): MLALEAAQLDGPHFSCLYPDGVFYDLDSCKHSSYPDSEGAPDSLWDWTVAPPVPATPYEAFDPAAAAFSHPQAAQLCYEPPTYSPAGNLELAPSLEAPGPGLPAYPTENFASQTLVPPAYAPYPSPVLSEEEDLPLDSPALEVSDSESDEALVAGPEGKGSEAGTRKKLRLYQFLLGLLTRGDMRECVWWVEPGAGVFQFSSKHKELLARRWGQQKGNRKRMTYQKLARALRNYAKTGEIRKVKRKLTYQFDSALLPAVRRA
# Outline: as §1
# ELK3 = target: T6, ELK3 (Homo sapiens, UniProt P41970 1-407); conditions: protein: recombinant; tags: N-terminal GST; dsDNA, one strand shown
# T6 sequence: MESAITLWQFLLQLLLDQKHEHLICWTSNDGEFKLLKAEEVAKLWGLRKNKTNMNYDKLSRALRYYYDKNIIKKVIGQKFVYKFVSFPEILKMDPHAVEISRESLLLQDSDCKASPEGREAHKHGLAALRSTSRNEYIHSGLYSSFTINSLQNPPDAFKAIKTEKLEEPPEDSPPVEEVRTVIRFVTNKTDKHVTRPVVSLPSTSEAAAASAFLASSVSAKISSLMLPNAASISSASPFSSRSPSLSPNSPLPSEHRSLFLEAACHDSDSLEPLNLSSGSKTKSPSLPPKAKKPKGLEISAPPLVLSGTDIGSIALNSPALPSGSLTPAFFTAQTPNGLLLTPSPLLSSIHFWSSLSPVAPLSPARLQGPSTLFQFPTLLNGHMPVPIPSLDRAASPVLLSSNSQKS
# Outline: as §1
# FEV = target: T7, FEV (Homo sapiens, UniProt Q99581 1-238); conditions: protein: recombinant; tags: N-terminal GST; dsDNA, one strand shown
# T7 sequence: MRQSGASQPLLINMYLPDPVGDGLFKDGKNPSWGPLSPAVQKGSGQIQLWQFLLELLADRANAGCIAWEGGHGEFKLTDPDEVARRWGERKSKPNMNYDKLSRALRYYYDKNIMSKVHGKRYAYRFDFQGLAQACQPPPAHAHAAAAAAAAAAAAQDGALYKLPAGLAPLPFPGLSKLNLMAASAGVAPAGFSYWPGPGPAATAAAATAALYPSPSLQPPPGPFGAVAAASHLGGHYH
# Outline: as §1
# ETV5 = ETV5 (Homo sapiens, UniProt P41161 1-510); conditions: protein: recombinant; tags: N-terminal GST; dsDNA, one strand shown
# Chain of ETV5 (P41161 whole entry): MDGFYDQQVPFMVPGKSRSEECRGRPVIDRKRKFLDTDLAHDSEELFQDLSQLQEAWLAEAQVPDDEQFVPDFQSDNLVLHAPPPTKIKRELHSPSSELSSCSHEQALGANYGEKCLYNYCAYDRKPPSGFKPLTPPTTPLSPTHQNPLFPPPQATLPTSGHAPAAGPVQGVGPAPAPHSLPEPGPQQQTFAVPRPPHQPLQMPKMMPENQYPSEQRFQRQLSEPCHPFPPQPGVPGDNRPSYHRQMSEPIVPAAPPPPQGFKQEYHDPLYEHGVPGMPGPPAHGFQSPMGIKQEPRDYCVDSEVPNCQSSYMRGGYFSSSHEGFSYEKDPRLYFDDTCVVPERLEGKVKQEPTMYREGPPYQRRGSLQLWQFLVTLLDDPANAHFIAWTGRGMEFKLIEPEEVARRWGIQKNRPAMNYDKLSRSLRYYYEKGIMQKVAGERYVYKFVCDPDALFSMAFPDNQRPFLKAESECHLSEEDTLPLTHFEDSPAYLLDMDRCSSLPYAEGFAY
# Outline: as §1
# HSF1 = HSF1 (Homo sapiens, UniProt Q00613 1-529); conditions: protein: recombinant; tags: N-terminal GST; chain copies: 3; dsDNA, one strand shown
# Chain of HSF1 (Q00613 whole entry): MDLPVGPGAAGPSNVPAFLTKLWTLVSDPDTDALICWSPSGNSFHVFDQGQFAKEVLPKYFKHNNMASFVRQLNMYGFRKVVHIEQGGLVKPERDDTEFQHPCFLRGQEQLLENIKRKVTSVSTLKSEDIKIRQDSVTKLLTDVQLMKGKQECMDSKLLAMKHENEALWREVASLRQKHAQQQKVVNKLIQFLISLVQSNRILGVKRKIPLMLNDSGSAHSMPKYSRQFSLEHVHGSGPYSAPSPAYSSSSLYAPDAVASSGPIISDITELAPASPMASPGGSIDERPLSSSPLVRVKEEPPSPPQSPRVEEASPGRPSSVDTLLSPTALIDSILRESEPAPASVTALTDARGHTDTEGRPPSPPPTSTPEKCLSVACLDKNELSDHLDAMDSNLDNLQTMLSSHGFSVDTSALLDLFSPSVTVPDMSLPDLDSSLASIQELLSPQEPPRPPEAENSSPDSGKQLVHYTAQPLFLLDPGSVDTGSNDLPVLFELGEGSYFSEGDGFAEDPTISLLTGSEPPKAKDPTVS
# Outline: as §1
# SPIC = target: T8, SPIC (Homo sapiens, UniProt Q8N5J4 1-248); conditions: protein: recombinant; tags: N-terminal GST; dsDNA, one strand shown
# T8 sequence: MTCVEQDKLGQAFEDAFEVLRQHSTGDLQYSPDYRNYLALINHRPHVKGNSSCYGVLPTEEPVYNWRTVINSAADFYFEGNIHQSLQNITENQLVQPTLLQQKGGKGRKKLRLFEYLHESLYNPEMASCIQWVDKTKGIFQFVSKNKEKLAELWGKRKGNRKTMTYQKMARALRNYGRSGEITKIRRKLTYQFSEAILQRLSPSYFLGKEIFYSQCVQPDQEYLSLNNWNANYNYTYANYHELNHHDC
# Outline: as §1
# ELF4 = ELF4 (Homo sapiens, UniProt Q99607 1-663); conditions: protein: recombinant; tags: N-terminal GST; dsDNA, one strand shown
# Chain of ELF4 (Q99607 whole entry): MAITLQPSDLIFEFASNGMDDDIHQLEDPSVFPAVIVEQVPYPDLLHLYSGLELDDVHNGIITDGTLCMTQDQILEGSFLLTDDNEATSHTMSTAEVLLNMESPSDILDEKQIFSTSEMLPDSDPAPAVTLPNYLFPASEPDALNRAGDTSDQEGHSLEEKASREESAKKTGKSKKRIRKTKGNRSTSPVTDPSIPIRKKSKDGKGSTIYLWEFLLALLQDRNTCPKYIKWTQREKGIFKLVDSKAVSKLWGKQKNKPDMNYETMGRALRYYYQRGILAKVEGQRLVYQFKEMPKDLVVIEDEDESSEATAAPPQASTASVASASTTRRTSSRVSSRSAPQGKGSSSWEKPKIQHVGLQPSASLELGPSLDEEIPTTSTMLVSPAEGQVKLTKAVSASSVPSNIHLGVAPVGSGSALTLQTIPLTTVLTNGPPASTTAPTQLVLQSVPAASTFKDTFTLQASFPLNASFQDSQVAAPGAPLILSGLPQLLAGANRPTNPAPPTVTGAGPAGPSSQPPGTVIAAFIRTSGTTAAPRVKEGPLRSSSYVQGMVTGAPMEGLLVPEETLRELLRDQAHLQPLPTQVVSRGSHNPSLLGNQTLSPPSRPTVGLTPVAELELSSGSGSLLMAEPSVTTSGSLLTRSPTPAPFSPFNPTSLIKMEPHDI
# Outline: as §1
# ELK4 = target: T9, ELK4 (Homo sapiens, UniProt P28324-2 1-405); conditions: protein: recombinant; tags: N-terminal GST; dsDNA, one strand shown
# T9 sequence: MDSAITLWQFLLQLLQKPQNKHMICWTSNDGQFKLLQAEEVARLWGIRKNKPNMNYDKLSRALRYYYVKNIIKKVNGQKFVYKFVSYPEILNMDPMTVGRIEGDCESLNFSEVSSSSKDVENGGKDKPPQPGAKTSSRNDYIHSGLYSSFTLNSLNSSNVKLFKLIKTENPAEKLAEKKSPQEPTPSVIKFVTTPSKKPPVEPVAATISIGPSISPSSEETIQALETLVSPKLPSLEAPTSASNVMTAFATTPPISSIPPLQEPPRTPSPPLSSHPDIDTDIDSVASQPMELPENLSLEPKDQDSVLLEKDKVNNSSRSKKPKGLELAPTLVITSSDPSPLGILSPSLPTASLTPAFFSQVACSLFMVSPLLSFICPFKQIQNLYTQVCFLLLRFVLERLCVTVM
# Outline: as §1
# ETV2 = target: T10, ETV2 (Homo sapiens, UniProt O00321 1-342); conditions: protein: recombinant; tags: N-terminal GST; dsDNA, one strand shown
# T10 sequence: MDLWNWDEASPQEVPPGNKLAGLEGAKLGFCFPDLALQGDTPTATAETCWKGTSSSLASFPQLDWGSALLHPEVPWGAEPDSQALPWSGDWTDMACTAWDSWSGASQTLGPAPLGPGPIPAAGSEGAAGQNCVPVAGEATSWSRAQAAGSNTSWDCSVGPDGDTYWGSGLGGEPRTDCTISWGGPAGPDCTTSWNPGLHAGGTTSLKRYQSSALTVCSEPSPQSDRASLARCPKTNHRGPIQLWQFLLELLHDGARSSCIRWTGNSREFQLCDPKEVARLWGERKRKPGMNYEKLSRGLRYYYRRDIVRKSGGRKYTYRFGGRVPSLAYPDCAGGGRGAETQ
# Outline: as §1
# ELF3 = target: T11, ELF3 (Homo sapiens, UniProt P78545 1-371); conditions: protein: recombinant; tags: N-terminal GST; dsDNA, one strand shown
# T11 sequence: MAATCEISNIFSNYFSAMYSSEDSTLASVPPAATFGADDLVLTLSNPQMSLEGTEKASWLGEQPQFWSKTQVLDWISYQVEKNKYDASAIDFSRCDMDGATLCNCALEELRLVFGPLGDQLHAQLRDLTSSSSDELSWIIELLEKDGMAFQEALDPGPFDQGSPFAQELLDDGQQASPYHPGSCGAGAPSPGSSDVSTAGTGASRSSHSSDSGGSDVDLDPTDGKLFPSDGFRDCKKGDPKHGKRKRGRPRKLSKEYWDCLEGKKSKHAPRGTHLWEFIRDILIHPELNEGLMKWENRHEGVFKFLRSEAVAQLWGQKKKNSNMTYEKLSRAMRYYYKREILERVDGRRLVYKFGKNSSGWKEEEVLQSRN
# Outline: as §1
# ETV1 = ETV1 (Homo sapiens, UniProt P50549 1-477); conditions: protein: recombinant; tags: N-terminal GST; dsDNA, one strand shown
# Chain of ETV1 (P50549 whole entry): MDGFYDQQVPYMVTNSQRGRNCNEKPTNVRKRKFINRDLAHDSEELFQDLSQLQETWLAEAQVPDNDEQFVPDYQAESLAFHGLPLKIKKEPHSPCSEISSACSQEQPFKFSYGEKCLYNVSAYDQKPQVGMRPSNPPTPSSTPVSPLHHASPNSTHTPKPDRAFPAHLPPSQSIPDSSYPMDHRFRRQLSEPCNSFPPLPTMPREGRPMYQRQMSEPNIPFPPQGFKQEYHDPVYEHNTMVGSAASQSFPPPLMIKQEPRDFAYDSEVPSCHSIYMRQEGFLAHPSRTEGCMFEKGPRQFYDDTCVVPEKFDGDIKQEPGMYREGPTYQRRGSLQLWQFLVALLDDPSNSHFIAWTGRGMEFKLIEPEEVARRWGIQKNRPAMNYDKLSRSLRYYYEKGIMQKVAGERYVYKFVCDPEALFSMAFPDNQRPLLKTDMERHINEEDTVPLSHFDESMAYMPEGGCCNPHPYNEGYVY
# Outline: as §1
sequence,measurement,setting,value
TCTGTC,binding signal,FLI1,"1.16 fold enrichment (6-mer frequency, TF over GST control)"
same,binding signal,ELK1,"1.13 fold enrichment (6-mer frequency, TF over GST control)"
same,binding signal,GABPA,"1.16 fold enrichment (6-mer frequency, TF over GST control)"
same,binding signal,ERG,"1.17 fold enrichment (6-mer frequency, TF over GST control)"
same,binding signal,ELF1,"1.12 fold enrichment (6-mer frequency, TF over GST control)"
same,binding signal,EHF,"1.14 fold enrichment (6-mer frequency, TF over GST control)"
same,binding signal,SPI1,"1.1 fold enrichment (6-mer frequency, TF over GST control)"
same,binding signal,SPIB,"1.05 fold enrichment (6-mer frequency, TF over GST control)"
same,binding signal,ELK3,"1.17 fold enrichment (6-mer frequency, TF over GST control)"
same,binding signal,FEV,"1.13 fold enrichment (6-mer frequency, TF over GST control)"
same,binding signal,ETV5,"1.18 fold enrichment (6-mer frequency, TF over GST control)"
same,binding signal,HSF1,"1.07 fold enrichment (6-mer frequency, TF over GST control)"
same,binding signal,SPIC,"1.3 fold enrichment (6-mer frequency, TF over GST control)"
same,binding signal,ELF4,"1.13 fold enrichment (6-mer frequency, TF over GST control)"
same,binding signal,ELK4,"1.27 fold enrichment (6-mer frequency, TF over GST control)"
same,binding signal,ETV2,"1.19 fold enrichment (6-mer frequency, TF over GST control)"
same,binding signal,ELF3,"1.19 fold enrichment (6-mer frequency, TF over GST control)"
same,binding signal,ETV1,"1.23 fold enrichment (6-mer frequency, TF over GST control)"
